In paper PMC7862700, “An all-to-all approach to the identification of sequence-specific readers for epigenetic DNA modifications on cytosine” one finds binding signal data, which are given here for 7 sequences.

Common to all, as to assay: DAPPL (digital affinity profiling via proximity ligation, sequencing); 10 mM Tris-HCl pH 7.5, 50 mM NaCl, 1 mM DTT, 4% glycerol, room temperature, 30 min; GST-TFs on glutathione beads, 16-mer random dsDNA library, 0.1% formaldehyde crosslink after washing; high values mean tight binding
Common to all, as to conditions: protein: recombinant; tags: N-terminal GST; dsDNA, one strand shown

Assay [1] deals with T1, FLI1 (Homo sapiens, UniProt Q01543 1-452).
T1 sequence: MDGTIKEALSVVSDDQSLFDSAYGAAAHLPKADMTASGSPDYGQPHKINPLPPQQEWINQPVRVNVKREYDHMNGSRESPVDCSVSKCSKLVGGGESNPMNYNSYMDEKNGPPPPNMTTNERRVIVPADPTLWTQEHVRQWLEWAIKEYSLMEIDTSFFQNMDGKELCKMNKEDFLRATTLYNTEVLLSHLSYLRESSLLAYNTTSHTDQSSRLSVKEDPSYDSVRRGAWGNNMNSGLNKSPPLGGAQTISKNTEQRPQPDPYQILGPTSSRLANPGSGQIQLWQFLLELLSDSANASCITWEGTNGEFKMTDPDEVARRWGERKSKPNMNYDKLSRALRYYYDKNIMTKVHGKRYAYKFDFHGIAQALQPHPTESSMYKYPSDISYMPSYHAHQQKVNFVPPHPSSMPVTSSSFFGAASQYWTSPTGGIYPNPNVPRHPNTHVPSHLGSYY
Summed up: (§1)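 Binding signal is each hexamer's read frequency for a factor divided by its frequency in the tag-only sample. The factors were GST-fused human transcription factors from yeast, captured on glutathione beads, DNA-barcoded and pooled with that sample. Pools were incubated with 200 nmole of a random double-stranded 16-mer DNA library in Tris/NaCl/DTT/glycerol buffer at room temperature for 30 min, then washed, crosslinked with 0.1% formaldehyde, proximity-ligated with BsaI/T4 ligase (1 h, 37 °C), PCR-amplified and sequenced on an Illumina NextSeq500.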

Assay [2] concerns the target T2, ELK1 (Homo sapiens, UniProt P19419 1-428).
T2 sequence: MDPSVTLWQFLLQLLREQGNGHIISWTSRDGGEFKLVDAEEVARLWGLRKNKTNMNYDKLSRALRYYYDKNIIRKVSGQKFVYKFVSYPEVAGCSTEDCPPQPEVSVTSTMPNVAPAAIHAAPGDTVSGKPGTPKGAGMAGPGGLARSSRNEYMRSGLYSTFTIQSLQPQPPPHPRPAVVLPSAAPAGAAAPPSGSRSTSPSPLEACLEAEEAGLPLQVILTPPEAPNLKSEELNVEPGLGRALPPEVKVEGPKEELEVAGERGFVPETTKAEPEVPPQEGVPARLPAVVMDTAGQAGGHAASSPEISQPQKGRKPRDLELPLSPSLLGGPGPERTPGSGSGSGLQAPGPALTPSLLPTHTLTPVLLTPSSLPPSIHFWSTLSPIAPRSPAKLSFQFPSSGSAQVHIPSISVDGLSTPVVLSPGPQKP
In a few lines:
as §1

For assay [3], the target named is T3, GABPA (Homo sapiens, UniProt Q06546 1-454).
T3 sequence: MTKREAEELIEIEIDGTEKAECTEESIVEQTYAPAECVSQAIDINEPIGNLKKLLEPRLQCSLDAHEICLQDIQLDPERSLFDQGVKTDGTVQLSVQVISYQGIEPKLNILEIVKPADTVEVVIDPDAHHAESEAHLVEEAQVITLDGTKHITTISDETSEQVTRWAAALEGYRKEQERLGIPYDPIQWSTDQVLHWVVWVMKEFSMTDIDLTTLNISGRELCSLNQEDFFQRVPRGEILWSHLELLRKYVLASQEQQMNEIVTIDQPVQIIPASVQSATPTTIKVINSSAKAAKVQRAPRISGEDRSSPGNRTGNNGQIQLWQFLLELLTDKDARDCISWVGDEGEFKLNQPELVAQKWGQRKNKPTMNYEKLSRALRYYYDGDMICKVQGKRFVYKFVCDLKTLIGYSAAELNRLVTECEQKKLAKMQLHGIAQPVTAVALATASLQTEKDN
In a few lines:
as §1

Assay [4] deals with T4, ERG (Homo sapiens, UniProt P11308 1-479).
T4 sequence: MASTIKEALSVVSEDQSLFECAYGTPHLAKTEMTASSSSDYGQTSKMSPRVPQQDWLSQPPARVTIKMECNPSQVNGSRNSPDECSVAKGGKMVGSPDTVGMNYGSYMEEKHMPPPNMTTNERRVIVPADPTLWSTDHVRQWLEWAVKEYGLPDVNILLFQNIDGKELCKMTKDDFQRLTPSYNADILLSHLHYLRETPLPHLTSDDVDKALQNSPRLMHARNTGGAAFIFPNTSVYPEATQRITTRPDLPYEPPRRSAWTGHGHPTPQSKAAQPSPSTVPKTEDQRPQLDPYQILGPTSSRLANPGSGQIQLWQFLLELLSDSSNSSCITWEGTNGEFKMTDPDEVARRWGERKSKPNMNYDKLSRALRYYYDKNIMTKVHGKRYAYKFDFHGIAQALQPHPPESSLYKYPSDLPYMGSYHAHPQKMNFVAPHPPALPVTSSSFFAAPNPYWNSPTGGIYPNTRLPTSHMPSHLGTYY
Summed up:
as §1

The target of assay [5] is ELF1 (Homo sapiens, UniProt P32519 1-619). Summed up:
as §1

Assay [6] deals with T5, EHF (Homo sapiens, UniProt Q9NZC4 1-300).
T5 sequence: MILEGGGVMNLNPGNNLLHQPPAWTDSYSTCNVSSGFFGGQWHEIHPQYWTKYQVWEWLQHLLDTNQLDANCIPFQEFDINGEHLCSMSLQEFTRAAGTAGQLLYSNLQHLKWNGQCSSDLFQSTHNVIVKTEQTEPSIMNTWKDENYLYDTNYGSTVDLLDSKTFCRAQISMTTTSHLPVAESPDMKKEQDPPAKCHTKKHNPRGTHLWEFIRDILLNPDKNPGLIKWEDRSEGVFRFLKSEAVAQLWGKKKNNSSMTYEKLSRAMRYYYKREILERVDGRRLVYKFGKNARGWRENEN
Summed up: as §1

Assay [7] concerns the target SPI1 (Homo sapiens, UniProt P17947 1-270). Summed up: as §1
Assay [8] has as its target SPIB (Homo sapiens, UniProt Q01892 1-262). In a few lines: as §1
Assay [9] addresses T6, ELK3 (Homo sapiens, UniProt P41970 1-407).
T6 sequence: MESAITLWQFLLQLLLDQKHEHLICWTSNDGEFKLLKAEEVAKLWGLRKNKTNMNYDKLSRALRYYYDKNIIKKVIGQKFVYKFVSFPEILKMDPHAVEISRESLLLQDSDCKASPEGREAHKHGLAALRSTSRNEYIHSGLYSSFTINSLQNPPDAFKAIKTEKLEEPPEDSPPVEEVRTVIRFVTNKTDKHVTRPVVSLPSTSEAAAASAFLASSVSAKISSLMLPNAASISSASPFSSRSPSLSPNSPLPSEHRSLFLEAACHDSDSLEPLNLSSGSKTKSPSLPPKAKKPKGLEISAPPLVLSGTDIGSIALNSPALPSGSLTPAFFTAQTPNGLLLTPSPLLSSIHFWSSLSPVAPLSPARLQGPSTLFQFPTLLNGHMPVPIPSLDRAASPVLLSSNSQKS
In a few lines: as §1

Chain of SPIB (Q01892 whole entry): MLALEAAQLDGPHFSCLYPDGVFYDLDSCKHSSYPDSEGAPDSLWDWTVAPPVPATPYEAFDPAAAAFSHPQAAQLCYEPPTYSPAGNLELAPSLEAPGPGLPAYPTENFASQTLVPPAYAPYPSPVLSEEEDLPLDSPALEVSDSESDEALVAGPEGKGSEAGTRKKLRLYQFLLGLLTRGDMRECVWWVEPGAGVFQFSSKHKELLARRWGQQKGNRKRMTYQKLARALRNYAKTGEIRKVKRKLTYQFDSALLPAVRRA
Chain of ELF1 (P32519 whole entry): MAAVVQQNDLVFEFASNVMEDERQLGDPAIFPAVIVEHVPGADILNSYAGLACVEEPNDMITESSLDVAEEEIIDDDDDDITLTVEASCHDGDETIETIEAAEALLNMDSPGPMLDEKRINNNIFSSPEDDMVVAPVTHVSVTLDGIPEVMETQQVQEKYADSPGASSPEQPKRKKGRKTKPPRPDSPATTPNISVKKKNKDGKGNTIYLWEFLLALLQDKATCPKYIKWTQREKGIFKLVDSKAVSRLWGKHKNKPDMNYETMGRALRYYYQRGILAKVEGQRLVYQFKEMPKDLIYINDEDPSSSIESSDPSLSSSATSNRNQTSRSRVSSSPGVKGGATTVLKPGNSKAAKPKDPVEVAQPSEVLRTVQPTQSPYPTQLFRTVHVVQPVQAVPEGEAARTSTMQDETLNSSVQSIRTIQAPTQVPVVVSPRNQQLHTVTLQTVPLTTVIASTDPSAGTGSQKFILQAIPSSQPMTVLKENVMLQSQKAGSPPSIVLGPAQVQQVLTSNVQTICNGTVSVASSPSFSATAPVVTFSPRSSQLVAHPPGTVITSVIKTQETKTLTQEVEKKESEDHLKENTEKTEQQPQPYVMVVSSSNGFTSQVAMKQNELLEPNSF

For the sequence AACTCC, the binding signal in assay [1] is 1.47 fold enrichment (6-mer frequency, TF over GST control); in assay [2], 1.29 fold enrichment (6-mer frequency, TF over GST control); in assay [3], 1.39 fold enrichment (6-mer frequency, TF over GST control); in [4], 1.32 fold enrichment (6-mer frequency, TF over GST control); in [5], 1.35 fold enrichment (6-mer frequency, TF over GST control); in [6], 1.3 fold enrichment (6-mer frequency, TF over GST control). Besides, the binding signal is 1.34 fold enrichment (6-mer frequency, TF over GST control) in [7]; 1.32 fold enrichment (6-mer frequency, TF over GST control) in assay [8]; 1.38 fold enrichment (6-mer frequency, TF over GST control) in assay [9].
As to ACTTGC, the binding signal was 1.46 fold enrichment (6-mer frequency, TF over GST control) in assay [1]; 1.48 fold enrichment (6-mer frequency, TF over GST control) in assay [2]; 1.42 fold enrichment (6-mer frequency, TF over GST control) in assay [3]; 1.41 fold enrichment (6-mer frequency, TF over GST control) in [4]; 1.37 fold enrichment (6-mer frequency, TF over GST control) in [5]; 1.52 fold enrichment (6-mer frequency, TF over GST control) in assay [6]. Moreover, the binding signal in assay [7] was 1.54 fold enrichment (6-mer frequency, TF over GST control); in assay [8] it was 1.35 fold enrichment (6-mer frequency, TF over GST control); in [9] it was 1.35 fold enrichment (6-mer frequency, TF over GST control).
In the case of TCTGAA, the binding signal was 1.11 fold enrichment (6-mer frequency, TF over GST control) in assay [1]; 1.22 fold enrichment (6-mer frequency, TF over GST control) in assay [2]; 1.13 fold enrichment (6-mer frequency, TF over GST control) in [3]; 1.15 fold enrichment (6-mer frequency, TF over GST control) in assay [4]; 1.18 fold enrichment (6-mer frequency, TF over GST control) in assay [5]; 1.18 fold enrichment (6-mer frequency, TF over GST control) in assay [6]. The binding signal in assay [7] was 1.18 fold enrichment (6-mer frequency, TF over GST control); in assay [8] it was 1.26 fold enrichment (6-mer frequency, TF over GST control); in assay [9], 1.17 fold enrichment (6-mer frequency, TF over GST control).
Consider ATGTCT, for which the binding signal in assay [1] was 1.21 fold enrichment (6-mer frequency, TF over GST control); in assay [2], 1.28 fold enrichment (6-mer frequency, TF over GST control); in assay [3] it was 1.36 fold enrichment (6-mer frequency, TF over GST control); in assay [4], 1.22 fold enrichment (6-mer frequency, TF over GST control); in [5], 1.29 fold enrichment (6-mer frequency, TF over GST control); in assay [6], 1.13 fold enrichment (6-mer frequency, TF over GST control). Moreover, the binding signal in [7] was 1.32 fold enrichment (6-mer frequency, TF over GST control); in assay [8], 1.3 fold enrichment (6-mer frequency, TF over GST control); in [9], 1.18 fold enrichment (6-mer frequency, TF over GST control).
On to TTGTGC, for which the binding signal is 1.28 fold enrichment (6-mer frequency, TF over GST control) in [1]; 1.25 fold enrichment (6-mer frequency, TF over GST control) in [2]; 1.27 fold enrichment (6-mer frequency, TF over GST control) in [3]; 1.23 fold enrichment (6-mer frequency, TF over GST control) in [4]; 1.14 fold enrichment (6-mer frequency, TF over GST control) in [5]; 1.21 fold enrichment (6-mer frequency, TF over GST control) in assay [6]. The binding signal was 1.18 fold enrichment (6-mer frequency, TF over GST control) in [7]; 1.1 fold enrichment (6-mer frequency, TF over GST control) in [8]; 1.21 fold enrichment (6-mer frequency, TF over GST control) in assay [9].
With CGATTC, the binding signal is 1.31 fold enrichment (6-mer frequency, TF over GST control) in assay [1]; 1.21 fold enrichment (6-mer frequency, TF over GST control) in [2]; 1.23 fold enrichment (6-mer frequency, TF over GST control) in assay [3]; 1.12 fold enrichment (6-mer frequency, TF over GST control) in assay [4]; 1.24 fold enrichment (6-mer frequency, TF over GST control) in assay [5]; 1.17 fold enrichment (6-mer frequency, TF over GST control) in assay [6]. Further, the binding signal is 1.2 fold enrichment (6-mer frequency, TF over GST control) in [7]; 1.24 fold enrichment (6-mer frequency, TF over GST control) in assay [8]; 1.15 fold enrichment (6-mer frequency, TF over GST control) in assay [9].
On to CGTTCG, for which the binding signal in [1] is 1.15 fold enrichment (6-mer frequency, TF over GST control); in [2], 1.14 fold enrichment (6-mer frequency, TF over GST control); in assay [3], 1.23 fold enrichment (6-mer frequency, TF over GST control); in assay [4], 1.17 fold enrichment (6-mer frequency, TF over GST control); in [5], 1.22 fold enrichment (6-mer frequency, TF over GST control); in assay [6], 1.25 fold enrichment (6-mer frequency, TF over GST control). The binding signal is 1.1 fold enrichment (6-mer frequency, TF over GST control) in assay [7]; 1.14 fold enrichment (6-mer frequency, TF over GST control) in assay [8]; 1.24 fold enrichment (6-mer frequency, TF over GST control) in assay [9].
